D2 ag-1: agonists of human D2 dopamine receptor (beta-arrestin). DiscoveRx PathHunter D2 beta-arrestin, luminescence, 90 min; 100% = 57 uM dopamine signal. P14416. AID 624465. activation, % (no concentration beside the values). actives 0.084% (n = 360,000); in the data active = activation above about 40%; inconclusive = between about 15% and that limit
Target sequence (P14416 whole entry, looked up): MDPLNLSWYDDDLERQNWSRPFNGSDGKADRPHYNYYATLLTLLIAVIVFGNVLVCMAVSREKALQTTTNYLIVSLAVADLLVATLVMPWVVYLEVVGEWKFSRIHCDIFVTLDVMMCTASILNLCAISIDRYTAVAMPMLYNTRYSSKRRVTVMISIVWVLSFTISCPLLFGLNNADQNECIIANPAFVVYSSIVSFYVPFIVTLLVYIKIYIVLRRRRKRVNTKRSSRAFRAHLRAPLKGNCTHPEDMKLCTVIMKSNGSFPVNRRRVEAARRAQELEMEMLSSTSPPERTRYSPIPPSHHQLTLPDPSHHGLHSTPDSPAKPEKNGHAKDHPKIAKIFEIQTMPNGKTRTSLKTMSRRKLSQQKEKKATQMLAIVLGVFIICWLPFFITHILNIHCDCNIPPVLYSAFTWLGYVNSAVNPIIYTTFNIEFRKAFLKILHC
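DiscoveRx PathHunter D2 beta-arrestin cells (2,100/well) attached overnight, then compound-stimulated 90 min at 37 C in HBSS/10 mM HEPES/0.1% Tween-20 buffer; beta-galactosidase complementation read by luminescence after 1 h at ambient temperature. Dopamine 57 uM final (EC100) as control.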
Apoferritin bind: candidate novel general anesthetic via apoferritin binding; actives 0.074% (n = 350,000); apoferritin/1-aminoanthracene competitive binding, fluorescence; Potency, µM (series often up to 77.5 µM), inactives show at the top dose activity change, negative = displacement, usual class: inhibitors; P02791; note: potency is the fitted concentration of half-maximal effect; % is set by controls: 0 for no effect and ±100 for the full control effect; nearly all actives have a fitted effect of over 20% in size
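Horse-spleen apoferritin (10 uM) was mixed with 50% saturated 1-aminoanthracene in PBS, exposed to compounds for 10 min at room temperature, and read for fluorescence (ex 380 nm, em 535 nm). Competitive displacement was fitted with a four-parameter Hill equation.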
D2 PAM-1: positive allosteric modulators of human D2 dopamine receptor | P14416 | actives 0.34% (n = 340,000) | potentiation, % at 10 µM | HEK293 T-REx D2, calcium flux, EC20 dopamine potentiation;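 active = potentiation over 3 SD above the plate norm, cut at about 30% in these data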; note: 0% is about no effect
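Using a no-wash calcium dye in inducible, force-coupled HEK293 Trex cells expressing D2, we tracked fluorescence each second for 180 s after compound, then for 180 s after EC20 dopamine to detect augmented signalling.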
D2 PAM-2: human D2 receptor positive allosteric modulation. P14416. DiscoveRx D2 beta-arrestin cells, luminescence, 90 min; 100% = 57 uM dopamine signal. potentiation, % (concentration not given with the values). actives 0.23% (n = 360,000). AID 624464; in the data active = potentiation above about 50%; inconclusive = mostly about 30% to 49%
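PathHunter D2 cells, attached overnight at 37 deg C, received compound in DMSO plus dopamine at EC20 (50 nM final) for 90 min at 37 deg C. Beta-arrestin recruitment was read as luminescence after 1 h with detection reagent at ambient temperature.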
D2 antag: antagonists of human D2 dopamine receptor; P14416; HEK293 TREx D2 cells, calcium flux, dopamine EC80; inhibition, % at 10 µM; AID 485344; actives 2% (n = 340,000); in the data active = inhibition above about 30%; inactive = below that, where a call was filed; note: 0% is about no effect
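In this primary screen, negative modulation is detected by tracking calcium flux after an EC80 dopamine challenge in inducible HEK293 T-REx D2 cells preexposed to test compound for 180 s.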
D2 ag-2: D2 dopamine receptor (human) agonism; P14416; HEK293 T-REx D2 cells, calcium flux agonist mode; activation, % at 2 µM; actives 0.53% (n = 340,000);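 active = activation over 3 SD above normal in the single-dose calcium agonist read, cut at about 30% in these data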; note: 0% is about no effect
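HEK293 Trex D2 cells, tetracycline-induced, o/n 30 C 5% CO2; no-wash Ca dye, RT 30–90 min; 10-cycle baseline, 23 nl cpd added, kinetic Ca read 180 s; agonist hits = positive Ca response.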
D3 ag: confirmation of human D3 dopamine receptor agonists, beta-arrestin; AID 720506; DiscoveRx D3 beta-arrestin cells, luminescence, 90 min; shares compounds with D2 ag-2; actives 4% (n = 2,300); Potency, µM (titrated, usually from 76.9 µM), without a hit: at the highest dose activation, most hits filed as activators;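 note: potency is the fitted concentration of half-maximal effect; 100% = dopamine control response; nearly all actives have a fitted effect of over 70% in size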
D2 ag-3: activates human D2 dopamine receptor in D3 counterscreen | shares compounds with D2 ag-2 | DiscoveRx PathHunter D2 beta-arrestin, luminescence, 90 min; response scale: percent relative to full dopamine signal | Potency, µM (series often up to 76.9 µM), for inactives: at the highest dose activation, most hits filed as activators | actives 5.9% (n = 2,300) | AID 720507; note: potency is the fitted concentration of half-maximal effect; % of control where 0% means no effect; nearly all actives have a fitted effect of over 70% in size
Starred values were filed as active, the others as inactive; ? = inconclusive; . = no result shown. In the library only some 2.5% were active in any assay of this set; here they are far more common. Unless noted, calls come from the whole dose curve; as a rule, active = well fitted curve in the direction sought with a large enough effect; inconclusive = small, poorly fitted or top-dose-only effect, or another doubt; inactive = no such curve, though single readings can be large; an effect the other way counts as inactive or inconclusive.

SMILES	D2 ag-1	Apoferritin bind	D2 PAM-1	D2 PAM-2	D2 antag	D2 ag-2	D3 ag	D2 ag-3
CS(=O)(=O)c1nc(-c2cccs2)cc(C(F)(F)F)n1	.	-12%	1	.	9	2	.	.
Cc1ccc(C(=O)CCC(=O)CCC(=O)O)cc1	-1	.	.	-2	.	.	.	.
O=C(NCCC(=O)N1CCN(c2ccccc2O)CC1)c1ccc(Br)cc1	1	.	4	-1	-5	0	.	.
Cc1sc2nc(CSCC(=O)Nc3ccc(Cl)cc3F)[nH]c(=O)c2c1C	-5	.	1	14	2	0	-4%	-6%
CCC(=O)N1CCc2cc(S(=O)(=O)N3CCCCCC3)ccc21	5	-4%	-11	-13	31*	37*	-6%	-2%
COc1ccc(S(=O)(=O)NCC(c2ccc3c(c2)OCO3)N2CCN(c3ccccc3)CC2)cc1 (stereo unspecified)	?	.	-26	28	73*	66*	16%	11µM*
Cc1cc2oc(C(=O)Nc3ccc(S(=O)(=O)Nc4ncccn4)cc3)cc(=O)c2cc1Cl	2	-4%	3	-5	-7	0	.	.
COC(=O)c1ccc(NC(=O)CNC(=O)C2CCCCC2)cc1	0	-12%	1	2	7	1	.	.
Clc1cccc(Cl)c1CN1CCN(c2ncccn2)CC1	?	0%	-17	2	46*	55*	11%	?
O=C(Nc1ccc(Cl)c(Cl)c1)Nc1ccccn1	7	-13%	-4	0	-3	0	.	.
CCN(CC)C(=O)CSc1nnc([C@@H](N)Cc2ccccc2)o1	-3	-17%	2	-4	11	0	.	.
c1ccc(CCN=C2CCCc3c2[nH]c2ccccc32)cc1	13	5%	-23	8	58*	77*	?	?
CC(=O)c1cccc(CN2CCCC(N3CCN(c4ccccc4F)CC3)C2)c1 (stereo unspecified)	12	-19%	-28	-1	.	.	8%	?
Cc1ccc(NC(=O)CN2C(=O)NC3(CCCc4ccccc43)C2=O)c(Cl)c1 (stereo unspecified)	-2	.	.	-7	.	.	.	.
CCCNC(=O)C(CC)NC(=O)c1ccc(C#N)cc1 (stereo unspecified)	0	.	-2	0	-4	1	.	.
Cn1cc(CN2CCN(c3ccc(Cl)cn3)CC2)c(-c2ccccc2F)n1	0	-15%	-1	-18	5	2	.	.
O=C(NNc1ccccc1)C(=O)NNS(=O)(=O)c1ccc(CCCl)cc1	-4	-7%	5	-14	-1	1	.	.
CN1CCN(C(=O)C2=C[C@H](c3coc4ccccc4c3=O)C[C@H](OCCCCO)O2)CC1	-1	-1%	1	-8	0	0	.	.
COc1ccc(/C=N\NC(=O)CCN2CCN(c3ccccc3)CC2)cc1OC	3	-3%	-30	-27	56*	75*	15%	21%
CSCC[C@H](NC(=O)C1CCN(S(=O)(=O)c2ccc(C)cc2)CC1)C(=O)NC1CCS(=O)(=O)C1 (stereo partly specified)	-3	-4%	-18	-6	13	53*	-2%	-3%

Screening data: PubChem, National Center for Advancing Translational Sciences (NCATS)
